From ChEMBL document CHEMBL1201862, “PubChem BioAssay data set” (2004)
In all, about 410,000 compounds went through this assay and about 7,200 (1.8%) were called active. About 7% were inconclusive and are not listed. No cut-off for these calls is given here. The full list was thinned out, with actives kept by preference.

Molecular target: TAR DNA-binding protein 43 (Homo sapiens) (UniProt Q13148)
Assay: qHTS of TDP-43 Inhibitors.
Type: functional

Chain of TAR DNA-binding protein 43 (Homo sapiens) (Q13148 whole entry): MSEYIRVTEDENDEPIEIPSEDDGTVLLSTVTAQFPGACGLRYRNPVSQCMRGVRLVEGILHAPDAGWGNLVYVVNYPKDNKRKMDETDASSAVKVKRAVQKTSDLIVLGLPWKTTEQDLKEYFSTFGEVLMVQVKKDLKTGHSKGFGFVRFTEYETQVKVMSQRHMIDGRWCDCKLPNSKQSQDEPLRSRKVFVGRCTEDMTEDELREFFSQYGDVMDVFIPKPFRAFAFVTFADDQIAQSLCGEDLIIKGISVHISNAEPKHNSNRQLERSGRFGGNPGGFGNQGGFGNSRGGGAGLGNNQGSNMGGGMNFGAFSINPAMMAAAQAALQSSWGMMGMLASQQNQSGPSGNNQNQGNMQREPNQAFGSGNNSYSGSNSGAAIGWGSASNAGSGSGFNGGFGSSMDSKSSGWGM

Row | SMILES | Potency
1 | CN(C(=O)COC(=O)c1cccnc1Nc1cccc(C(F)(F)F)c1)C1CCS(=O)(=O)C1 (configuration not stated) | inactive
2 | O=C(N/N=C/c1ccc(O)c2ncccc12)c1cccc(Br)c1 | inactive
3 | COc1ccc2[nH]c3c(C)c4ccncc4c(C)c3c2c1 | inactive
4 | Cc1ccc(N(Cc2ccccc2)C(=O)c2cc(S(=O)(=O)N3CCOCC3)ccc2Cl)cc1 | inactive
5 | O=C(Nc1cccc(F)c1)c1ccc2c(c1)OCCO2 | inactive
6 | Clc1ccc(-c2nnc(COc3ncnc4ccccc34)o2)cc1 | inactive
7 | CCOc1cc(N2CCOCC2)c(OCC)cc1NC(=O)Cn1[nH]c(=O)c2ccccc2c1=O | 79.4 µM (active)
8 | O=C(Nc1ccccc1)c1ccccc1NS(=O)(=O)c1ccc(Cl)s1 | inactive
9 | COc1ccc(OCC(O)COc2ccc(C(=O)O)cc2)cc1 (configuration not stated) | 100 µM (active)
10 | O=C(O)Cc1ccccc1Nc1c(Cl)cccc1Cl | 15.8 µM (active)
11 | COc1ccc(Cl)cc1NC(=O)C1CCCN(c2cc(C)nc3ncnn23)C1 (configuration not stated) | inactive
12 | Cc1ccc(-c2cc(C(=O)N3N=C(C(F)F)CC3(O)C(F)F)c3ccccc3n2)cc1C (configuration not stated) | inactive
